Drawing on PubChem BioAssay AID430 (Sanford-Burnham Center for Chemical Genomics, 2006), this text covers cytotoxicity for 99 molecules.

The structures appear in SMILES notation. In all, about 63,000 compounds went through this assay and about 1,100 (1.7%) were called active. Cut-off read from the data, not from the text of the source: active = cytotoxicity above about 50%; inactive = the rest. The entries come from a sample that favours actives as a whole. Measured potencies and affinities stand elsewhere.

The nature of this test: HPDE-C7 pancreatic duct cell viability loss – fluorescence, HTS (AID 430).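 Note: cells exposed to compound for 48 hours before viability readout; 0% = vehicle and 100% = reference cytotoxic drug.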 To be noted: HPDE-C7 pancreatic duct cells viability, at 10 µM, stronger effect = higher value.
With `O=C(COC(=O)CSCC(=O)N1CCCCC1)NCc1ccc(F)cc1`, the cytotoxicity is -5.4% (inactive).

As to `CC1(C)Cc2c(sc3nc(SCC(=O)NCc4ccco4)n(-c4ccccc4)c(=O)c23)CS1`, the cytotoxicity was 3.1% (inactive).

On to `N#Cc1nc(Cc2cccc3ccccc23)oc1NCc1ccco1`, for which the cytotoxicity was 58.4% (active).

`CN1CCN(C(c2cccnc2)c2ccc3cccnc3c2O)CC1` (centres undefined): the cytotoxicity was -9.1% (inactive).

With `CC(C)CCn1c(=O)c2ccccc2n2c(CN(C)Cc3ccccc3)nnc12`, the cytotoxicity was -12.8% (inactive).

With `C=CCn1c(SCn2nnc3ccccc3c2=O)nnc1-c1ccc(F)cc1`, the cytotoxicity is -0.2% (inactive).

`O=C1c2oc3ccc(Br)cc3c(=O)c2C(c2cccnc2)N1Cc1ccco1` (centres undefined): the cytotoxicity is -14.2% (inactive).

In the case of `c1ccc(-c2nc(-n3ccnc3)nc(-n3ccnc3)n2)cc1`, the cytotoxicity is 20.1% (inactive).

`CSCCC(NC(=O)c1ccccc1)C(=O)NCc1ccco1` (centres undefined): the cytotoxicity is -8.6% (inactive).

Regarding `Cc1ccc(C)c(Cn2c(=O)n(CCC(=O)NCc3ccco3)c(=O)c3ccccc32)c1`, the cytotoxicity was -14.5% (inactive).

`COc1ccc(CC(=O)Nc2ccc(-c3noc(-c4cccc(OC)c4)n3)cc2)cc1`: the cytotoxicity is 1% (inactive).

As for `Cc1ccc2[nH]c(=O)c(CN(Cc3nnnn3Cc3ccccc3)C3CCCC3)cc2c1`, the cytotoxicity was -16.4% (inactive).

In the case of `COc1cccc(C2=NOC(C(=O)NC(C)C)C2)c1` (centres undefined), the cytotoxicity was -3.9% (inactive).

As for `O=C(NCC(=O)N(c1ccc2c(c1)OCO2)C(C(=O)NC1CCCC1)c1ccncc1)c1ccco1` (centres undefined), the cytotoxicity is -5.8% (inactive).

For the molecule `Cc1c(C)n(CC(O)CN2CCOCC2)c2ccccc12` (centres undefined), the cytotoxicity is -0.4% (inactive).

On to `COc1ccc(CNC(=O)c2cc(-c3ccc(OC)c(OC)c3)on2)cc1`, for which the cytotoxicity is 1% (inactive).

Take `O=C(NCc1cccnc1)C1CC(=O)N(c2ccc(Cl)cc2)C1` (centres undefined): the cytotoxicity is -7% (inactive).

For `COC(=O)Cn1c2ccc(F)cc2c2nc(C)sc21`, the cytotoxicity is -12.3% (inactive).

Turning to `Cn1c(=O)c2c(ncn2CC(=O)N2CCCc3ccccc32)n(C)c1=O`, the cytotoxicity is -15.8% (inactive).

As for `CCn1c(SCC(=O)N2CCN(c3ccc(Cl)cc3)CC2)nc2ccccc2c1=O`, the cytotoxicity is 2.2% (inactive).

With `Cc1cc(N2CCN(c3ccccc3)CC2)n2c(n1)nc1ccccc12`, the cytotoxicity was -8.6% (inactive).

On to `O=C(CCS(=O)(=O)c1ccccc1)Nc1nc2c(s1)COc1ccccc1-2`, for which the cytotoxicity was 98.3% (active).

As for `CC1=C(C#N)c2nc(N)c(C#N)c(C)c2/C1=C\c1ccccc1`, the cytotoxicity is 107% (active).

As for `CCOc1ccc(-c2nc(-c3ccccc3C)no2)cc1`, the cytotoxicity is 2.4% (inactive).

Consider `O=C(Nc1ccccc1Cl)N1CCN(c2ccc3nnc(-c4ccc(F)cc4)n3n2)CC1`, for which the cytotoxicity is 17.7% (inactive).

Turning to `COC(=O)c1ccccc1OC(=O)c1ccc(Br)o1`, the cytotoxicity was 7.5% (inactive).

As for `O=C(CSc1ccc2c(c1)OCCO2)NCCN1C(=O)CSC1=O`, the cytotoxicity was 3.6% (inactive).

For the molecule `N#CC1=C2SCC(O)(c3ccccc3)N2C(=O)CC1c1ccccc1` (centres undefined), the cytotoxicity is 70% (active).

As to `Cc1cc(C)cc(OCC(=O)Nc2ccc(N3CCN(S(C)(=O)=O)CC3)cc2)c1`, the cytotoxicity was -17.3% (inactive).

With `CCOc1c(OC)cccc1C1CC(=O)Nc2cc3c(cc21)OCCO3` (centres undefined), the cytotoxicity was 13.7% (inactive).

For `CCOc1ccc(OCC)c(S(=O)(=O)N2CCCCC2C)c1` (centres undefined), the cytotoxicity was -8.3% (inactive).

As to `CN(Cc1cccs1)C(=O)COc1ccc(-c2nnco2)cc1`, the cytotoxicity was -5.5% (inactive).

Consider `COc1ccc(CN/C=C2\CCCCC2=O)cc1`, for which the cytotoxicity is 5.7% (inactive).

For the molecule `CC(=O)N1CCN(C2c3cccc4cccc(c34)C2NS(=O)(=O)c2ccccc2)CC1` (centres undefined), the cytotoxicity is -18.7% (inactive).

As to `O=C(NCC1CCCO1)C1CCCN(S(=O)(=O)c2cccc3nsnc23)C1` (centres undefined), the cytotoxicity is -15% (inactive).

Take `Cc1c(C(=O)Nc2ccccc2Cl)oc2ccc(S(=O)(=O)N3CCC4(CC3)OCCO4)cc12`: the cytotoxicity is 22.3% (inactive).

In the case of `Cc1ccc2nc(-c3ccccn3)cc(C(=O)N3CCN(c4ncccn4)CC3)c2c1`, the cytotoxicity was 8.9% (inactive).

As for `O=C(CSc1n[nH]c(-c2ccccc2O)n1)N1CCCc2ccccc21`, the cytotoxicity was 2.3% (inactive).

In the case of `O=C(NCc1ccco1)C(c1cccs1)N(Cc1ccccc1)C(=O)Cn1nnc2ccccc21` (centres undefined), the cytotoxicity is 3.4% (inactive).

As to `O=C(c1ccco1)N1CCN(S(=O)(=O)c2cccs2)CC1`, the cytotoxicity was -11.8% (inactive).

For `Cc1c(C(=O)Nn2cnnc2)oc2ccccc12`, the cytotoxicity is -26.6% (inactive).

`Nc1nc2nccc(-c3ccc(Cl)cc3)n2n1`: the cytotoxicity is 3.6% (inactive).

As to `CC(NC(=O)CC12CC3CC(CC(C3)C1)C2)C(=O)O` (centres undefined), the cytotoxicity was 3% (inactive).

For the molecule `Cc1cc(=O)[nH]c(SCc2cc(=O)n3nc(C)sc3n2)n1`, the cytotoxicity is 2.5% (inactive).

`CCOC(=O)CCn1c(CC(=O)OCC)nc2ccccc21`: the cytotoxicity was -8.6% (inactive).

On to `O=C(NCc1nc2ncc(Br)cc2[nH]1)c1ccccc1`, for which the cytotoxicity is -4.4% (inactive).

With `CCOc1ccc(S(=O)(=O)N2Cc3ccccc3CC2C(=O)NCCCn2ccnc2)cc1` (centres undefined), the cytotoxicity was 1.9% (inactive).

`Cn1c(OCc2cccnc2)nc2c1c(=O)n(Cc1ccc(Br)cc1)c(=O)n2C`: the cytotoxicity was 50.4% (active).

On to `COc1cccc(-c2noc(CCC(=O)Nc3cccnc3)n2)c1`, for which the cytotoxicity is 2% (inactive).

Take `Cc1noc(C)c1C(=O)OCC(=O)c1c[nH]c2ccccc12`: the cytotoxicity was 4.1% (inactive).

Consider `O=C1c2ccccc2NC(c2ccccn2)N1c1ccc(Cl)cc1` (centres undefined), for which the cytotoxicity was -4.1% (inactive).

In the case of `CCC(C)N(C(=O)Cn1nnc2ccccc21)C(C(=O)NCc1ccco1)c1cccc(OC)c1` (centres undefined), the cytotoxicity was -10.2% (inactive).

Turning to `CCCCS(=O)(=O)/C=C\C=C/S(=O)(=O)CCCC`, the cytotoxicity was 111% (active).

As to `Cc1nc(SCC#N)c2c3c(sc2n1)CCC3`, the cytotoxicity was -19% (inactive).

Turning to `Cc1c(-c2ccccc2)nc(N)c(C#N)c1-c1ccco1`, the cytotoxicity is -4.2% (inactive).

On to `COc1ccc2[nH]c(C(=O)O)c(CCC(=O)O)c2c1`, for which the cytotoxicity was 5.8% (inactive).

Take `Cc1nnc(SCC(=O)Nc2cc(C(F)(F)F)ccc2N2CCOCC2)o1`: the cytotoxicity was 12.9% (inactive).

On to `Fc1ccccc1CSc1ncnc2c1oc1ccccc12`, for which the cytotoxicity is 5.1% (inactive).

For `Cc1cc(C)c2[nH]c(=O)c(CN(Cc3ccco3)C(=O)C3CCCO3)cc2c1` (centres undefined), the cytotoxicity was -9.6% (inactive).

Consider `CN(C)CCNc1nc(-c2ccco2)c2c(c1C#N)CC(C)(C)OC2`, for which the cytotoxicity was 2.7% (inactive).

With `CCOC(=O)Cc1csc(NC(=O)CSc2ncnc3c2cnn3-c2ccccc2Cl)n1`, the cytotoxicity is 57.4% (active).

As to `Cc1ccc(C(=O)C2=C(O)C(=O)N(c3ncccn3)C2c2ccc(Cl)cc2)o1` (centres undefined), the cytotoxicity is 68.3% (active).

In the case of `O=C(Nc1cc(C(F)(F)F)ccc1N1CCOCC1)c1c(F)c(F)c(F)c(F)c1F`, the cytotoxicity is 51% (active).

Turning to `Cc1nc(-c2ccccc2)cc(=O)[nH]1`, the cytotoxicity is 4% (inactive).

For `O=C(NCCCN1CCN(CCCNC(=O)c2ccc(F)cc2)CC1)c1ccc(F)cc1`, the cytotoxicity is -6.2% (inactive).

In the case of `CCCCC(CC)C(=O)Nc1ccccc1C(=O)NC(C)C` (centres undefined), the cytotoxicity is 6.3% (inactive).

For `CC(C)CSc1nc2c(c(=O)[nH]c(=O)n2C)n1CC(O)COc1cccc2ccccc12` (centres undefined), the cytotoxicity was 68.7% (active).

As to `Cc1ccccc1-n1c(SCc2cc(=O)n3ccccc3n2)nc2[nH]ncc2c1=O`, the cytotoxicity was -8% (inactive).

Take `CCCOc1ccc(CSc2nnc(CCC)n2N)cc1`: the cytotoxicity is -13.5% (inactive).

For the molecule `CCc1cc2c(=O)c(-c3ccc4c(c3)OCCO4)coc2cc1OC(=O)c1ccco1`, the cytotoxicity is 56.6% (active).

`CCn1c(SCC(=O)Nc2ccc3c(c2)c2ccccc2n3CC)nnc1-c1ccco1`: the cytotoxicity is 49% (inactive).

Regarding `O=C(Nc1ccc2oc(-c3ccccc3)nc2c1)c1ccc2c(c1)OCCO2`, the cytotoxicity was 13.4% (inactive).

As for `COc1ccc(OC(=O)c2cc3ccccc3o2)cc1`, the cytotoxicity was -0.5% (inactive).

With `CCOC(=O)c1c(C)c(C(=O)Nc2ccc3c(c2)OCCO3)c(C)n1CC`, the cytotoxicity is 17.2% (inactive).

For the molecule `CCOC(=O)CS(=O)(=O)c1ccc2ccccc2c1`, the cytotoxicity was -10.2% (inactive).

In the case of `Cc1cc(C)c2c(c1)-c1c(ssc1=S)C(C)(C)N2C(=O)CSc1nncn1C`, the cytotoxicity is 56.7% (active).

`CCOC(=O)N1CCN(CC(O)COc2ccccc2C(C)C)CC1` (centres undefined): the cytotoxicity was -6% (inactive).

Regarding `CC(C)CC(OC(=O)c1ccco1)C(=O)NC1CCCCC1` (centres undefined), the cytotoxicity was -5.1% (inactive).

Turning to `Oc1ccc(-c2[nH]ncc2-c2ccc(Cl)cc2)c(O)c1`, the cytotoxicity was 33.3% (inactive).

Take `c1ccc(-c2nc(NC3CC3)nc(-n3ccnc3)n2)cc1`: the cytotoxicity was 9.6% (inactive).

On to `COc1ccc(S(=O)(=O)N(C)CC(=O)O)c2ccccc12`, for which the cytotoxicity is 1.2% (inactive).

As for `O=C(CCCSc1nc2ccccc2s1)Nc1nccs1`, the cytotoxicity is -2.3% (inactive).

For `Cc1nc(N)c(C#N)c(-c2ccccc2)c1C`, the cytotoxicity was 13.3% (inactive).

On to `Cc1cccc(NC2=NC3(CCCCC3)N=C(N)N2)c1C`, for which the cytotoxicity was -3.7% (inactive).

For `COC(=O)c1c(N)sc(C(C)=O)c1C`, the cytotoxicity is -7.8% (inactive).

For `Cn1c(O)c(C=NC(CC(N)=O)C(=O)O)c(=O)n(C)c1=O` (centres undefined), the cytotoxicity is -3.1% (inactive).

Take `COc1cccc(C(=O)N(CN2CCCC2=O)c2ccccc2OC)c1`: the cytotoxicity was -0.2% (inactive).

As to `COc1cc(C(=O)Nc2ccccn2)cc(OC)c1OC`, the cytotoxicity was 5.4% (inactive).

Regarding `CSCSC1=C(C#N)C(c2ccccc2Cl)C(C(C)=O)=C(C)N1` (centres undefined), the cytotoxicity is 21.5% (inactive).

Consider `O=C(NC1CCCC1)C1CCCN1C(=O)Nc1ccccc1Cl` (centres undefined), for which the cytotoxicity is -20.3% (inactive).

Take `COCCCN1C(=O)c2[nH]nc(-c3cc(C)cc(C)c3O)c2C1c1ccc(O)c(OC)c1` (centres undefined): the cytotoxicity is -2.5% (inactive).

For the molecule `CC(=O)Nc1nc2c(F)cccc2s1`, the cytotoxicity is 9.8% (inactive).

As for `Cc1c(C(=O)NCCC2=CCCCC2)oc2ccc(S(=O)(=O)N3CCOCC3)cc12`, the cytotoxicity was 52.5% (active).

On to `O=C(NCCCNC(=O)c1ccccn1)c1ccccn1`, for which the cytotoxicity is 15.3% (inactive).

On to `O=C(O)c1cccc(S(=O)(=O)Nc2ccc3oc(=O)sc3c2)c1`, for which the cytotoxicity was 1.3% (inactive).

As for `CC(C)=CC(=O)Nc1ccccc1Br`, the cytotoxicity is -7.7% (inactive).

Consider `Cc1cc2c(c(=O)n1CCN(C)C)C(c1ccncc1)C(C#N)=C(N)O2` (centres undefined), for which the cytotoxicity was 13.1% (inactive).

In the case of `CC(=O)Nc1c(O)n(C)c2ccccc12`, the cytotoxicity was -20.2% (inactive).

As to `COc1ccc(N2CCN(CC(=O)Nc3nnc(-c4ccccc4)s3)CC2)cc1`, the cytotoxicity was 50.3% (active).
